Calls of active or inactive are those of the source. Unless noted, calls follow the shape of the dose curve; as a rule, active = well fitted curve in the direction sought with a large enough effect; inconclusive = small, poorly fitted or top-dose-only effect, or another doubt; inactive = no such curve, though single readings can be large; an effect the other way counts as inactive or inconclusive.
Legend:
[1] = target: Estrogen receptor (Homo sapiens) (UniProt P03372); assay: qHTS assay for small molecule antagonists of estrogen receptor alpha signaling (AID 588513; active = well fitted curve in the direction sought with a large enough effect in the signal ratio, with a control signal flat, not every such curve was filed as active; inconclusive = small, poorly fitted or top-dose-only effect, or effect the other way, or a change in a side signal; inactive = no such curve, though single readings can be large or run the other way; the % refers to the signal ratio; also: potency is read from the fitted curve at half-maximal effect)
How it was run: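 ER-alpha-UAS-bla GripTite HEK 293 cells in medium with 2% charcoal/dextran-treated FBS were preincubated 4 h at 37 C, dosed with compound (1:2 titration), stimulated with 0.5nM 17-beta-estradiol for 18 h, then read by CCF4 beta-lactamase fluorescence.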

[2] = target: Peroxisome proliferator-activated receptor delta (Homo sapiens) (UniProt Q03181); assay: qHTS assay for small molecule agonists of peroxisome proliferator-activated receptor delta signaling (AID 588534; calls by dose curve;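 also: 0% = DMSO basal wells and 100% = positive control agonist at 10 µM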)
How it was run: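 Cell-based beta-lactamase reporter assay run in agonist mode: cells seeded and incubated 5 hrs at 37 C, compounds added and incubated 18 hrs at 37 C. CCF4 dye fluorescence read after 2 hrs at RT; EC50 and efficacy from Hill fits.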

[3] = qHTS assay for small molecule antagonists of peroxisome proliferator-activated receptor delta signaling (AID 588535); conditions: HEK293T PPARd-UAS-bla, beta-lactamase FRET ratio, 18 h; 460 nm channel;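 also: cells co-treated with a PPAR-delta agonist as stimulator during compound exposure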
How it was run: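 GeneBLAzer PPAR-delta-UAS-bla HEK293T cells in medium with 2% charcoal/dextran FBS were preincubated 5 hrs at 37 C, then given compounds, incubated 18 hrs at 37 C, and read by CCF4 beta-lactamase fluorescence; IC50 from Hill fits.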

[4] = target: Peroxisome proliferator-activated receptor gamma (Homo sapiens) (UniProt P37231); assay: qHTS assay for small molecule agonists of peroxisome proliferator-activated receptor gamma signaling (AID 588536; active = well fitted curve in the direction sought with a large enough effect in the signal ratio, with a control signal flat, not every such curve was filed as active; inconclusive = small, poorly fitted or top-dose-only effect, or effect the other way, or a change in a side signal; inactive = no such curve, though single readings can be large or run the other way; the % refers to the signal ratio;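 also: 0% = DMSO basal wells and 100% = rosiglitazone at 2 µM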)
How it was run: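 Test agents, titrated, stimulated HEK293 UAS-bla cells overnight (16 h, 37 C). Substrate CCF4 was then added for two hours at room temperature before fluorescence reading.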

[5] = target: Peroxisome proliferator-activated receptor gamma (Homo sapiens) (UniProt P37231); assay: qHTS assay for small molecule antagonists of peroxisome proliferator-activated receptor gamma signaling (AID 588537; active = well fitted inhibition curve with a large enough effect in the signal ratio, with a control signal flat, not every such curve was filed as active; inconclusive = small, poorly fitted or top-dose-only effect, or effect the other way, or a change in a side signal; the % refers to the signal ratio;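 also: reporter cells co-stimulated with 50 nM rosiglitazone agonist during compound treatment; % of control where 0% means no effect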)
How it was run: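 PPAR-gamma-UAS-bla HEK293 cells (3000/well, 1% charcoal/dextran-stripped FBS) were preincubated 6-6.5 h at 37 C, given titrated compounds, then stimulated with 50 nM rosiglitazone for 16 h. Beta-lactamase activity was read with CCF4 dye; IC50 came from Hill fits.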

[6] = target: Vitamin D3 receptor (Homo sapiens) (UniProt P11473); assay: qHTS assay for small molecule antagonists of vitamin D receptor signaling (AID 588541; calls by dose curve;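 also: receptor activated by calcitriol during compound treatment; series mostly up to about 77 µM; % is scaled to controls: 0 for no effect and ±100 for the full control effect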)
How it was run: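 VDR-UAS-bla HEK293T cells (2000/well, 2% charcoal-stripped FBS) were treated with titrated compounds plus 1-alpha,25-dihydroxyvitamin D3 (50 nM or 3 nM final) for 16 h at 37 C. CCF4 beta-lactamase fluorescence was read; Hill fits gave IC50.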

[7] = qHTS assay for small molecule agonists of retinoid X receptor alpha signaling (AID 588544; calls by dose curve;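 as to activation: 0% = DMSO basal wells and 100% = reference agonist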); conditions: HEK293T RXRa-UAS-bla, beta-lactamase reporter, 18 h; 530 nm emission
[8] = target: Retinoic acid receptor RXR-alpha (Homo sapiens) (UniProt P19793); assay: as above
[9] = target: Thyroid hormone receptor beta (Homo sapiens) (UniProt P10828); assay: qHTS assay for small molecule agonists of thyroid hormone receptor beta signaling (AID 588545; calls by dose curve;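 also: 0% = DMSO only and 100% = 10 nM T3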)
How it was run: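 Stimulation of a TR-driven beta-lactamase reporter was quantified in GripTite HEK 293 cells. Compound series ran for 18 hrs; curves were normalized to T3 and DMSO controls and fitted to yield EC50.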

[10] = qHTS assay for small molecule antagonists of retinoid X receptor alpha signaling (AID 588546; active = well fitted inhibition curve with a large enough effect in the signal ratio, with a control signal flat, not every such curve was filed as active; inconclusive = small, poorly fitted or top-dose-only effect, or effect the other way, or a change in a side signal; inactive = no such curve, though single readings can be large or run the other way; the % refers to the signal ratio;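 also: cells stimulated with 9-cis-retinoic acid as agonist; % is scaled to controls: 0 for no effect and ±100 for the full control effect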); conditions: HEK293T RXRa-UAS-bla, beta-lactamase ratio, antagonist mode; measured here: W530 green channel, cytotoxicity proxy
How it was run: (§1)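 Beta-lactamase reporter inhibition, read as CCF4 fluorescence ratio (ex 405, em 460/530 nm) after 2 h at RT. HEK293T UAS-bla cells, 2500/well, were stimulated with 9-cis-RA at 500 or 100 nM final alongside test compound for 18 h at 37 C.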

[11] = target: Retinoic acid receptor RXR-alpha (Homo sapiens) (UniProt P19793); assay: as above; conditions: HEK293T RXRa-UAS-bla, beta-lactamase ratio, antagonist mode
How it was run: as §1

[12] = qHTS assay for environmental chemicals that activate the Aryl hydrocarbon Receptor (AhR) signaling pathway (AID 651777); conditions: 1A2-DRE human hepatoma cells, luciferase, 24 h; activation: stronger effect = higher value; also: % of control where 0% means no effect; nearly all actives have a fitted effect of over 15% in size
How it was run: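 Measured luciferase activity, read 30 min after One-Glo addition at room temperature, from human hepatoma cells bearing a dioxin response element–CYP1A2 promoter reporter and exposed to compound for 24 hr at 37 C.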

[13] = target: Peroxisome proliferator-activated receptor alpha (Homo sapiens) (UniProt Q07869); assay: qHTS assay for small molecule agonists of the peroxisome proliferator-activated receptor alpha (PPARalpha) signaling pathway (AID 651778); conditions: PathHunter PPARalpha complementation, chemiluminescence, 6 h; max response: stronger effect = higher value; also: % of control where 0% means no effect
How it was run: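 Cells plated at 2,000/well and held overnight at 37 C, 5% CO2, then compound added by pin tool for 6 hr; after PathHunter detection reagent and 60 min at room temperature, chemiluminescence from enzyme complementation was read.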

[14] = qHTS assay for small molecule agonists of the antioxidant response element (ARE) signaling pathway measured by Nrf2-dependant transcriptional activity (AID 720636; active = well fitted curve in the direction sought with a large enough effect in the repeat runs; inconclusive = weak or mixed curves; inactive = no such curve, though single readings can be large; an effect the other way counts as inactive or inconclusive;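 also: HepG2 cells with an ARE-driven luciferase reporter; % of control where 0% means no effect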)
How it was run: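 In HepG2 cells engineered with an Nrf2-responsive luciferase gene, ARE induction was quantified as luminescence after 16 hr compound treatment at 37 C.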

[15] = qHTS assay for small molecule agonists of the antioxidant response element (ARE) signaling pathway measured by Nrf2-dependant transcriptional activity - cell viability counter screen (AID 720653; active = well fitted curve in the direction sought with a large enough effect in the repeat runs; inconclusive = weak or mixed curves; inactive = no such curve, though single readings can be large; an effect the other way counts as inactive or inconclusive; also: % is scaled to controls: 0 for no effect and ±100 for the full control effect); conditions: ARE-bla HepG2 viability, CellTiter-Glo ATP luminescence, 16 h; max response: stronger effect = lower value
How it was run: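 ARE-bla HepG2 cells (2,000/well) rested 5 hrs at 37C/5% CO2, then exposed to compounds in DMSO for 16 hrs. Viability was read in the same wells as intracellular ATP by luminescence, 30 min at room temperature after reagent addition.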

[16] = qHTS assay for cell viability of HEK293 cells (AID 743288); conditions: ATP luminescence (CellTiter-Glo), 18 h; max response: stronger effect = lower value; also: % is scaled to controls: 0 for no effect and ±100 for the full control effect; nearly all actives have a fitted effect of over 50% in size
How it was run: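 Parental HEK293 cells were seeded at 2,000 cells/well, rested at least 5 h at 37 C, then exposed to compounds in DMSO for 18 h at 37 C. Viability was read as ATP-dependent luciferase luminescence after 30 min at room temperature.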

[17] = qHTS assay for cell viability of the p53RE-bla HCT-116 cell line (AID 743292); also: % is scaled to controls: 0 for no effect and ±100 for the full control effect; nearly all actives have a fitted effect of over 55% in size
How it was run: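 Intracellular ATP of p53RE-bla HCT-116 cells measured by luciferase luminescence following 16 h compound incubation at 37 C; DMSO-only wells served as vehicle controls.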

[18] = target: Vitamin D3 receptor (Homo sapiens) (UniProt P11473); assay: qHTS assay for small molecule agonists of vitamin D receptor signaling (AID 588543; calls by dose curve;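 also: 0% = DMSO basal and 100% = reference agonist control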)
How it was run: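 GeneBLAzer VDR-UAS-bla HEK293T cells in 2% charcoal-stripped FBS medium were dosed with compound titrations for 16 h at 37 °C; CCF4 β-lactamase readout (405 nm ex, 460/530 nm em). EC50 and efficacy from Hill fits, normalized to 50 nM calcitriol (100%) and DMSO (0%).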

[19] = target: Nuclear receptor subfamily 1 group I member 2 (Rattus norvegicus) (UniProt Q9R1A7); assay: qHTS assay for small molecule activators of the rat pregnane X receptor (rPXR) signaling pathway (AID 651751; call rule not given here; also: 0% is about no effect); conditions: rPXR reporter cells, luciferase (One-Glo), 24 h
[20] = qHTS assay for small molecule activators of the p53 signaling pathway (AID 651743; active = well fitted activation curve with a large enough effect in the signal ratio, not every such curve was filed as active; inconclusive = small, poorly fitted or top-dose-only effect, or a change in a side signal; the % refers to the signal ratio; also: potency is read from the fitted curve at half-maximal effect; as to activation: series mostly up to about 92 µM; % of control where 0% means no effect); conditions: HCT-116 p53RE-bla, beta-lactamase FRET ratio, 16 h; activation: stronger effect = higher value
How it was run: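 p53RE-bla HCT-116 cells with a stably integrated beta-lactamase reporter under p53 response elements were plated, rested 5 hours at 37 C/5% CO2, then exposed to compounds in DMSO for 16 hours at 37 C. LiveBLAzer B/G FRET substrate was read after 2 hours at room temperature.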

Sequence of Peroxisome proliferator-activated receptor gamma (Homo sapiens) (P37231 whole entry, looked up): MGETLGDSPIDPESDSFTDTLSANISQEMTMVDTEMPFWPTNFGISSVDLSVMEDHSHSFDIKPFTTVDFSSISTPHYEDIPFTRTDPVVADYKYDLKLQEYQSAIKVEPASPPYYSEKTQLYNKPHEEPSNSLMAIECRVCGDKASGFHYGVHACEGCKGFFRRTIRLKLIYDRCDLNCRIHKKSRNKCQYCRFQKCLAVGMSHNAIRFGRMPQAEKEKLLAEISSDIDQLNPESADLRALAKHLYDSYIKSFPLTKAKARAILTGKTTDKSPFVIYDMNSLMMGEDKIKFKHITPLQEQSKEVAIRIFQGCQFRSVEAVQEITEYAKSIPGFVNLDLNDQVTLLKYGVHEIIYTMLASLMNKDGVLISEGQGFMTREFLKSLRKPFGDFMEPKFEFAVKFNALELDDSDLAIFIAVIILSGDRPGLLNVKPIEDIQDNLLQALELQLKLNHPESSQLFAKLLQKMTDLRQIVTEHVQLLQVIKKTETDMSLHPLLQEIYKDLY
Sequence of Vitamin D3 receptor (Homo sapiens) (P11473 whole entry, looked up): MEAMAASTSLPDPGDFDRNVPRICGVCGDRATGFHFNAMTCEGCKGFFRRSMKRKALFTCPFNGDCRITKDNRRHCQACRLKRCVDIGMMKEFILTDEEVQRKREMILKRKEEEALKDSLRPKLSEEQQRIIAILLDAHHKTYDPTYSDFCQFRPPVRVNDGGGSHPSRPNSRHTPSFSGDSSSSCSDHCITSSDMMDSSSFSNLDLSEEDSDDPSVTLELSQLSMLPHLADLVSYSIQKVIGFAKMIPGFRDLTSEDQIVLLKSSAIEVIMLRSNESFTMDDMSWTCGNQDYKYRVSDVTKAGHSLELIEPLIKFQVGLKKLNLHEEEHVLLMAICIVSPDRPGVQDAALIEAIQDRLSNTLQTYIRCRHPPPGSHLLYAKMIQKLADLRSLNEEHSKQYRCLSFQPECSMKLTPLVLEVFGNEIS
Sequence of Estrogen receptor (Homo sapiens) (P03372 whole entry, looked up): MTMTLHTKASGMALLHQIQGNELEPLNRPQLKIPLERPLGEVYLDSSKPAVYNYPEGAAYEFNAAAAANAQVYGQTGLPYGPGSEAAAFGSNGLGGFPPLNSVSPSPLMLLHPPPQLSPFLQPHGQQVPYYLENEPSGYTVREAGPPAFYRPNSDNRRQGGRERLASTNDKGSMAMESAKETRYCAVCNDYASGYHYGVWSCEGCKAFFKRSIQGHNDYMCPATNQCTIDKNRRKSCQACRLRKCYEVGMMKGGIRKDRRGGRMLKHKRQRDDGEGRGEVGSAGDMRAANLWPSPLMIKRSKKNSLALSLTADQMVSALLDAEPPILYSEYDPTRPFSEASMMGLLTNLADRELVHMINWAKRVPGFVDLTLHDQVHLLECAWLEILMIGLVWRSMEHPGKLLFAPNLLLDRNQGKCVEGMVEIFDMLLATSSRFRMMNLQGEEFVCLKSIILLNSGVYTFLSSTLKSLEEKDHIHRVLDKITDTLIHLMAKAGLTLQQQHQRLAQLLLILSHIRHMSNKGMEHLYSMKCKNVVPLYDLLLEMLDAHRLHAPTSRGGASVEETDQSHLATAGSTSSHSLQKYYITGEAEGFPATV
Sequence of Peroxisome proliferator-activated receptor alpha (Homo sapiens) (Q07869 whole entry, looked up): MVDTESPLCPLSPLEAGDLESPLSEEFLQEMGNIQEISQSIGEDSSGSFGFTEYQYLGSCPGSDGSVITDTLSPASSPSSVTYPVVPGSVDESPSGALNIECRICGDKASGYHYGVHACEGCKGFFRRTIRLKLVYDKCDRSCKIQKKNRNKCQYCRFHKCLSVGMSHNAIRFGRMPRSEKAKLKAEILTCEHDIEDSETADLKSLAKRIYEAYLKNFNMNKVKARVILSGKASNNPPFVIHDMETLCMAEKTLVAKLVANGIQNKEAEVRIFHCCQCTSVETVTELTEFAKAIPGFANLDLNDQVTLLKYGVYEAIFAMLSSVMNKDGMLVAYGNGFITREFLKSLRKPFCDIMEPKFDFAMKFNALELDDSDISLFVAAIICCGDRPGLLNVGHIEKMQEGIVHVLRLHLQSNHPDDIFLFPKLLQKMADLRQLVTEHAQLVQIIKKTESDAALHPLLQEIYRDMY
Sequence of Peroxisome proliferator-activated receptor delta (Homo sapiens) (Q03181 whole entry, looked up): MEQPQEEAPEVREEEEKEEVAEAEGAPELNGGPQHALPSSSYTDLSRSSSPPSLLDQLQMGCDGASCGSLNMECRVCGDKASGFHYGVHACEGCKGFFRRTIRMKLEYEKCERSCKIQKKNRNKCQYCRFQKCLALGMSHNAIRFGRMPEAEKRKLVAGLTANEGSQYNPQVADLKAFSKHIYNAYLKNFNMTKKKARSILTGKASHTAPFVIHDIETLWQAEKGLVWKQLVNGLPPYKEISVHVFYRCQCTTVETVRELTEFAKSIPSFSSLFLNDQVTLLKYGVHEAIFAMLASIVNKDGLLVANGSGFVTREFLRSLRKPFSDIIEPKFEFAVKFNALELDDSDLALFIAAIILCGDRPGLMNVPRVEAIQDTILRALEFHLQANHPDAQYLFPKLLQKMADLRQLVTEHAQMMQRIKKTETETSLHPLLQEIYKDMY
Sequence of Nuclear receptor subfamily 1 group I member 2 (Rattus norvegicus) (Q9R1A7 whole entry, looked up): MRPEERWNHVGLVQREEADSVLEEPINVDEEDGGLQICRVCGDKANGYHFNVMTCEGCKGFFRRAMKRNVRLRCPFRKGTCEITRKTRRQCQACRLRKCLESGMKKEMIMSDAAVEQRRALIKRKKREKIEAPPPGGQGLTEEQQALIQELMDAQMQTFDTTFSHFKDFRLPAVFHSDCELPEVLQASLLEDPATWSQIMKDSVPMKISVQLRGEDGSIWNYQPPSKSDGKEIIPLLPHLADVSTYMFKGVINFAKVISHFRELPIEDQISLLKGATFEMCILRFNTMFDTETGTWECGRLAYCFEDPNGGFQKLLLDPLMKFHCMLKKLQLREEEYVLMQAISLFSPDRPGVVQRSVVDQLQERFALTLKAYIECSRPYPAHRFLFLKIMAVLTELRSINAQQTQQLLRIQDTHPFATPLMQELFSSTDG
Sequence of Thyroid hormone receptor beta (Homo sapiens) (P10828 whole entry, looked up): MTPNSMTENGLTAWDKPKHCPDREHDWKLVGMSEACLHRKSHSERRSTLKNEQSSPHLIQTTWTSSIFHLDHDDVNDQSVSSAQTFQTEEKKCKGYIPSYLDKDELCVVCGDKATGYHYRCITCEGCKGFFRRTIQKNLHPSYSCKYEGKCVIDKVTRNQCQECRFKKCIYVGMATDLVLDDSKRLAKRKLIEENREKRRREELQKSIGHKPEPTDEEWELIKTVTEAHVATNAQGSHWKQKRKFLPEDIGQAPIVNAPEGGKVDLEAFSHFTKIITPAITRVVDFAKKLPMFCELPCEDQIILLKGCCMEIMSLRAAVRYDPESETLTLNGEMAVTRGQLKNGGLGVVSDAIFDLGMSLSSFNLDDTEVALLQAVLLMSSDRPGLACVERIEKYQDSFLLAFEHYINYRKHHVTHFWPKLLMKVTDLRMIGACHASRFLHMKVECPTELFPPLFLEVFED
Sequence of Retinoic acid receptor RXR-alpha (Homo sapiens) (P19793 whole entry, looked up): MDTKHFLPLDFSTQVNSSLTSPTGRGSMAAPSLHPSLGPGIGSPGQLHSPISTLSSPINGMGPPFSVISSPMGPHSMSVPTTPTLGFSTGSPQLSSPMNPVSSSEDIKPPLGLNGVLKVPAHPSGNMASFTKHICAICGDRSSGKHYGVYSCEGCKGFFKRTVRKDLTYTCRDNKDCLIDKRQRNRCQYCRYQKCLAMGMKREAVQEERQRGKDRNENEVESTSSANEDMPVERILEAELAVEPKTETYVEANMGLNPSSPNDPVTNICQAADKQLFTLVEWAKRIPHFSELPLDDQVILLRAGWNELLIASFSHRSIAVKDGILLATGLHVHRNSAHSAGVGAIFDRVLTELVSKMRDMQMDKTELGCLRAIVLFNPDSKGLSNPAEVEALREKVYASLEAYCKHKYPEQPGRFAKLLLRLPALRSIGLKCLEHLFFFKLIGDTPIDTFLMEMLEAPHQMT

CC(C)(C)N(NC(=O)c1ccc(Cl)cc1)C(=O)c1ccccc1
inactive: Potency [1] | outcome [2] | Potency [4] | Potency [5] | Potency [6] | Potency [8] | Potency [9] | max response [11] 4.87% | activation [12] 1.26% | max response [13] -3.24% | Potency [14] | max response [15] -5.92% | max response [16] -8.37% | Potency [17]
-8.46%: max response [7]
-5.95%: max response [10]
-27.8%: max response [3]

CCOP(=S)(OCC)Oc1ncn(-c2ccccc2)n1
-6.39%: max response [7]
-1.85%: max response [10]
inactive: Potency [1] | outcome [2] | Potency [4] | Potency [6] | outcome [18] | Potency [8] | Potency [9] | max response [11] -7.83% | max response [13] -2.29% | Potency [14] | max response [15] -3.44% | max response [16] -0.263% | Potency [17]
1.15%: max response [3]

CC(Oc1cc(Cl)c(Cl)cc1Cl)C(=O)O (stereo unspecified)
-8.77%: max response [7]
-19.8%: max response [10]
52.3%: max response [3]
inactive: Potency [1] | outcome [2] | Potency [5] | Potency [6] | outcome [18] | Potency [8] | max response [11] 1.54% | activation [12] 2.71% | max response [13] -0.109% | Potency [14] | max response [15] 15.3% | max response [16] 0.242% | Potency [17] | max response [19] 2.63%

CS(=O)(=O)c1cc(C(F)(F)F)ccc1C(=O)c1cnoc1C1CC1
inactive: Potency [1] | Potency [5] | Potency [6] | outcome [18] | Potency [9] | max response [11] -4.05% | activation [20] -1.28% | activation [12] -0.804% | Potency [14] | max response [15] -9.62% | max response [16] -14.1% | Potency [17] | max response [19] -4.39%
51.3%: max response [3]
-9.9%: max response [10]

OC(Cn1cncn1)(c1ccc(F)cc1)c1ccccc1F (stereo unspecified)
inactive: Potency [1] | outcome [2] | Potency [4] | Potency [5] | Potency [6] | outcome [18] | Potency [8] | Potency [9] | max response [11] -2.11% | activation [20] 0.874% | activation [12] -1.4% | max response [13] -2.15% | Potency [14] | max response [15] -4.37% | max response [16] -3.84% | Potency [17]
-7.56%: max response [7]
-19.4%: max response [10]

c1cc2c3c(cccc3c1)CC2
-25.4%: max response [3]
-4.84%: max response [10]
-7.15%: max response [7]
inactive: Potency [1] | outcome [2] | Potency [4] | Potency [5] | Potency [8] | Potency [9] | max response [11] -3.28% | activation [20] 5.25% | activation [12] 0.274% | max response [13] -0.57% | Potency [14] | max response [15] 18.9% | max response [16] -7.08% | Potency [17] | max response [19] 0.0529%

CNC(=O)/C=C(\C)OP(=O)(OC)OC
32.8%: max response [3]
inactive: Potency [1] | outcome [2] | Potency [4] | Potency [6] | outcome [18] | Potency [8] | Potency [9] | max response [11] -15.9% | activation [12] 7.36% | max response [13] -1.97% | max response [15] -10% | max response [16] -10.5% | Potency [17] | max response [19] 0.645%
-16.8%: max response [10]
-13.8%: max response [7]

COP(=O)(OC)O/C(C)=C/C(=O)N(C)C
0.42%: max response [10]
inactive: Potency [1] | outcome [2] | Potency [4] | Potency [6] | Potency [8] | max response [11] -0.431% | activation [20] -0.0413% | activation [12] 1.01% | max response [13] -1.78% | Potency [14] | max response [15] 15.8% | max response [16] 2.37% | Potency [17] | max response [19] 1.37%
-0.0825%: max response [7]
-17.4%: max response [3]

c1cc(OCC2CO2)cc(OCC2CO2)c1 (stereo unspecified)
inactive: outcome [2] | max response [11] 5.23% | Potency [14]
21.9%: max response [3]
active: Potency [1] 31.6 µM [inconclusive] | Potency [20] 25.1 µM
6.7%: max response [10]

COCc1cnc(C2=NC(C)(C(C)C)C(=O)N2)c(C(=O)O)c1 (stereo unspecified)
-13.7%: max response [3] | max response [10]
inactive: Potency [1] | outcome [2] | Potency [4] | Potency [5] | Potency [6] | outcome [18] | Potency [9] | max response [11] 6.51% | activation [12] 1.65% | max response [13] 0.0113% | Potency [14] | max response [15] 4.02% | max response [16] -3.54% | Potency [17] | max response [19] -0.0309%

Cc1cc(Cl)ccc1OC(C)C(=O)O (stereo unspecified)
inactive: Potency [1] | Potency [5] | Potency [8] | max response [11] -2.46% | activation [20] -1.95% | activation [12] 0.794% | max response [13] 2.19% | Potency [14] | max response [15] -3.1% | max response [16] 0.82% | Potency [17] | max response [19] -0.122%
36.3%: max response [3]
-2.86%: max response [10]
-5.5%: max response [7]

COc1nc(C)nc(NC(=O)NS(=O)(=O)c2ccccc2CCC(F)(F)F)n1
-27.4%: max response [7]
inactive: Potency [1] | Potency [4] | Potency [5] | Potency [8] | Potency [9] | max response [11] -8.68% | activation [20] 1.94% | activation [12] 0.656% | max response [13] -1.05% | Potency [14] | max response [15] 3.55% | max response [16] 0.421% | Potency [17] | max response [19] 1.14%
34.6%: max response [3]
-4.25%: max response [10]

CCN(CC)C(=O)C(C)Oc1cccc2ccccc12 (stereo unspecified)
inactive: Potency [1] | Potency [4] | Potency [5] | Potency [8] | Potency [9] | max response [11] -6.13% | activation [20] -0.234% | activation [12] 1.45% | max response [13] 0.442% | Potency [14] | max response [15] -4.78% | max response [16] -1.61% | Potency [17]
5.95%: max response [7]
-20.3%: max response [10]

Reference: PubChem BioAssay (NCATS)
